Consider eight compounds from PubChem BioAssay (NCI).

This is part of a sample that, as a whole, favours compounds with a hit. Of some 83,000 tested, about 20% had one in any assay.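 Cell lines were cultured in 96-well plates, exposed to a single compound concentration, and assessed for percent growth 48 hours later.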 A number with no mark means an inactive call. Active and inactive are the calls of the source. The calls were made as follows: active = growth percent below 10; inactive = the rest.

Common to all, as to test: NCI-60 one-dose screen, 48 h (100 = growth as untreated, 0 = no growth, -100 = all killed)
Conditions in all cases: 10 µM unless noted

The subject of test [1] is HCT-15 colon.
Test [2] concerns HT29 colon.
Test [3] deals with SNB-75 CNS.
The test system of test [4] is SNB-19 CNS.
For test [5], the system named is U251 CNS.
In test [6] the test system is PC-3 prostate.
For test [7], the system named is SK-MEL-5 melanoma.
Test [8] concerns UACC-62 melanoma.
Test [9] relates to LOX IMVI melanoma.
Test [10] concerns SK-MEL-28 melanoma.
Test [11] relates to SK-MEL-2 melanoma.
Test [12] deals with EKVX NSCLC.
In test [13] the test system is SN12C renal.
The test system of test [14] is UO-31 renal.
Test [15] concerns TK-10 renal.
Test [16] concerns ACHN renal.
Test [17] relates to CAKI-1 renal.
Test [18] has as its system A498 renal.
The subject of test [19] is CCRF-CEM leukemia.
Test [20] relates to MOLT-4 leukemia.

As for `CCCCCCCCn1ccc2cc(NC(=O)CN3CCN(c4cc(C)nc(Cl)n4)CC3)ccc21`, the growth in test [1] was 76.3%; in test [2] it was 77.3%; in [3] it was 82.9%; in [4], 88.9%; in test [5] it was 89.5%; in test [6] it was 61.4%. Further, the growth in test [7] is 59.3%; in test [8], 64.5%; in test [9], 94.2%; in test [10] it was 90.9%; in test [11], 109%; in [12], 64.4%. Also, the growth was 100% in test [13]; 63.5% in [14]; 95.1% in test [15]; 86.3% in test [16]; 92.6% in test [17]; 97.5% in [18]. Besides, the values for the growth in test [19] and in [20] were -35.7% (active) and 26.2%, respectively.

In the case of `CN(C)c1ccc(/C=C2\C=C(c3nc4ccccc4s3)OC2=O)cc1`, the growth is 102% in [1]; 98.2% in [2]; 87.2% in test [3]; 95.3% in test [4]; 98.4% in [5]; 78.5% in test [6]. The growth is 96.4% in test [7]; 75.4% in [8]; 91% in test [9]; 106% in test [10]; 107% in test [11]; 94% in test [12]. Moreover, the growth in test [13] was 97.1%; in [14], 73.4%; in test [15], 118%; in test [16], 92.2%; in [17], 76%; in test [18], 112%. The growth in test [19] is 99%; in [20], 94.8%.

Turning to `Cc1ccc(C2CC(c3cccc(Nc4ccncc4)c3)=Nc3c(N)nc(N)nc3N2)cc1` (stereo not given), the growth in [1] is 40.4%; in [2], 21.7%; in test [3], 70%; in test [4], 70.5%; in [5] it was 42.4%; in test [6], 43.8%. Moreover, the growth in test [7] is 65.3%; in test [8] it was 78.4%; in test [9], 25.7%; in test [10], 93.2%; in test [11], 71.1%; in test [12], 60.2%. Besides, the growth in test [13] was 61.2%; in test [14], 75.3%; in test [15], 99.8%; in [16] it was 56.1%; in [17], 72.3%; in test [18], 86%. Also, the growth in test [19] was 33.9%; in test [20], 33.4%.

Consider `CCN(CC)CCn1c2ccc(OC)cc2c2sc3cc(O)ccc3c(=O)c21`, for which the growth in [1] is 18.7%; in [2] it was 15.1%; in test [3], 78.8%; in test [4] it was 25.8%; in test [5], 27.4%; in [6] it was 32%. For the same compound, the growth was 76.1% in test [7]; 54.8% in test [8]; -30.4% (active) in test [9]; 68.8% in test [10]; 61.2% in test [11]; 47.3% in [12]. The growth was 23.6% in test [13]; 23.9% in [14]; 82.2% in [15]; 4.69% (active) in test [16]; 58.1% in test [17]; 43.8% in test [18]. For the same compound, the values for the growth in test [19] and in [20] were 13.9% and 8.27% (active), respectively.

Consider `CNC(=O)Nc1ccc(-c2ccc3ncnc(Nc4cccc(Cl)c4)c3c2)cc1`, for which the growth in test [1] was 45.9%; in test [2], 29%; in test [3], 54.6%; in test [4], 69.6%; in test [5], 54.9%; in test [6] it was 45.1%. The growth in test [7] was 56.1%; in [8] it was 64.7%; in test [9] it was 60.8%; in test [10], 58.9%; in test [11] it was 65.9%; in test [12], 2% (active). The growth in test [13] was 62.3%; in test [14], 46.5%; in test [15], -3.72% (active); in test [16], 34.2%; in test [17] it was 32.1%; in test [18], -8.06% (active). Besides, the growth in test [19] was 44.5%; in test [20], 36.7%.

For the compound `O=C(NCCCCCCNC(=O)OCc1ccc2c(Cl)cc(Cl)c(O)c2n1)OCc1ccc2c(Cl)cc(Cl)c(O)c2n1`, the growth was -29.1% (active) in test [1]; -75% (active) in test [2]; -96.2% (active) in [3]; 51.4% in [4]; -92.2% (active) in [5]; -46.2% (active) in test [6]. Also, the growth in test [7] is -95.5% (active); in test [8], -94.3% (active); in test [9], -88.7% (active); in [10], -89.8% (active); in test [11] it was -62% (active); in [12] it was -69% (active). Also, the growth in [13] was -93.4% (active); in [14], -100% (active); in test [15] it was -90.3% (active); in test [16], -97.5% (active); in test [17], -87.8% (active); in test [18] it was 34.9%. In addition, the growth was 2.24% (active) in test [19] and -2.75% (active) in test [20].

In the case of `COc1cc(/C=C/c2cc(/C=C/c3ccc(O)c(OC)c3)n(C(=O)Nc3ccc(Cl)cc3)n2)ccc1O`, the growth was 7.86% (active) in test [1]; -11.1% (active) in [2]; 18.7% in [3]; 9.25% (active) in [4]; 4.31% (active) in test [5]; 4.24% (active) in test [6]. In addition, the growth was -29.7% (active) in test [7]; 4.06% (active) in test [8]; 3.04% (active) in test [9]; 12.7% in [10]; -23.5% (active) in test [11]; 16.9% in [12]. In addition, the growth is 9% (active) in test [13]; 2.71% (active) in [14]; 23.1% in test [15]; 9.29% (active) in test [16]; 0.131% (active) in [17]; -0.596% (active) in test [18]. Further, the growth is 4.45% (active) in test [19] and -2% (active) in test [20].

Consider `Cc1cccc(-c2nc(C(C)C)sc2-c2ccnc(NCCCNS(=O)(=O)c3ccc(Cl)cc3)c2)c1`, for which the growth in test [1] was 36.5%; in test [2], 16.9%; in test [3] it was 97.5%; in [4], 89.6%; in test [5] it was 73%; in test [6], 50%. In addition, the growth in [7] was 87.6%; in test [8] it was 96.4%; in [9], 75%; in [10] it was 90.6%; in test [11], 79%; in test [12], 78.4%. In addition, the growth in test [13] is 73%; in [14], 75.3%; in [15], 80.1%; in [16], 75.6%; in [17], 85%; in test [18], 79%. Besides, the growth is 68.4% in test [19] and 52.3% in [20].
